Test results reported in PubChem BioAssay AID1063 (University of Pittsburgh Molecular Library Screening Center, 2008).
Out of some 200,000 compounds screened, about 18,000 (9%) were called active. The entries come from a sample that favours actives as a whole. Values without a mark were called inactive. Rule as the data show it: active = inhibition above about 50%; inactive = the rest.

Assay: antileishmanial activity against promastigotes – primary screen (AID 1063);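 also: promastigotes grown with compound for 44 hours at 28 °C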
Details: Leishmania major promastigotes, resazurin fluorescence viability; at 10 µM; active compounds read high

SMILES	inhibition
CN1CCN(C(=O)CCc2nc(-c3ccc(Cl)cc3)no2)CC1	-4.14%
O=C1N(Cc2ccc3c(c2)OCO3)c2ccccc2C1(O)c1c[nH]c2ccccc12 (stereo unspecified)	88.9% (active)
O=c1oc(/C=C/c2ccccc2)nc2ccccc12	1.06%
CCOc1ccc(CN2CCN(Cc3ccon3)CC2CCO)cc1 (stereo unspecified)	-5.47%
Cn1nnnc1SCC(=O)Nc1nc2ccccc2s1	-3.39%
CS(=O)(=O)N1CCC(C(=O)N2CCN(c3ccccc3)CC2)CC1	-3.18%
CCOc1ccc(OCc2cccc(C(=O)N(CC)CC)c2)cc1	0.53%
C/C(CC(=O)Nc1ccc(C)cc1C)=N\NC(=O)C(C)C	13.4%
N/C(Cc1ccc([N+](=O)[O-])cc1)=N\OC(=O)COc1ccc2ccccc2c1	-4.21%
O=C(O)CCC(=O)Nc1nc2ccc([N+](=O)[O-])cc2s1	-7.18%
COc1ccc(NS(=O)(=O)c2cc(NC(=O)C3CCCCC3)ccc2N2CCOCC2)cc1	16.6%
Cc1nnc(SCc2ccc(C(=O)c3ccc(Cl)cc3)o2)n1-c1ccccc1	98.6% (active)
c1cnc(NC2C3CC4CC(C3)CC2C4)nc1 (stereo unspecified)	27.5%
CCN(CC(=O)NCc1cccs1)C(=O)c1ccccc1F	35%
COCCn1c(C)cc(C(=O)CSc2nc3ccccc3c(=O)n2C(C)COC)c1C (stereo unspecified)	15.4%
O=C(c1cccnc1)N(c1cc2sc(=O)oc2c2ccccc12)S(=O)(=O)c1ccccc1	99.2% (active)
Cc1cc(C)n(-c2nc(SCC(=O)N3CCCC3)c3c4c(sc3n2)CCCC4)n1	63.1% (active)
COC(=O)c1cc(C(=O)CSc2nc(C)cc(C)n2)ccc1O	-2.37%
CCC(C)NCCOCCOc1ccc(Br)cc1C (stereo unspecified)	99% (active)
O=C(NC(Nc1nc2ccc([N+](=O)[O-])cc2s1)(C(F)(F)F)C(F)(F)F)c1ccccc1	100% (active)
CC(=O)NC1C(Oc2ccc(C)cc2)OC2COC(c3ccco3)OC2C1O (stereo unspecified)	54.2% (active)
Cc1sc(NC(=S)NC(=O)c2cccs2)nc1-c1ccc(CC(C)C)cc1	-14.6%

SMILES	inhibition
N#C/C(=C\c1ccccc1C(F)(F)F)C(=O)Nc1ccccc1F	7.15%
COc1cccc(CNCCc2c[nH]c3ccccc23)c1OCc1ccccc1F	101% (active)
CCCc1cc(=O)[nH]c(SCC(=O)c2cc(C)n(CCC)c2C)n1	11.3%
O=C(Nc1ccc(S(=O)(=O)N2CCCCC2)cc1)c1cnccn1	-3.44%
Cc1nc(N2CCC(C)CC2)c2c(C)c(C(=O)Nc3cc(F)ccc3C)sc2n1	72.2% (active)
COc1ccc(N2CCN(c3ccc([N+](=O)[O-])nc3)CC2)cc1	-3.36%
O=C(NCc1ccncc1)NC12CC3CC(CC(C3)C1)C2	1.04%
CCN(c1ccccc1)S(=O)(=O)c1cccc(C(=O)O)c1	-3.46%
O=c1c([N+](=O)[O-])cccn1Cc1ccc(F)cc1Cl	13.1%
CC1CCN(C(=S)c2cccc([N+](=O)[O-])c2)CC1	-0.83%
CC(C)CCN1CCN(Cc2ccc(C(F)(F)F)cc2)CC1CCO (stereo unspecified)	87.1% (active)
COc1ccccc1C(=O)N1CC2(C)CC1CC(C)(C)C2 (stereo unspecified)	-5.56%
O=C(/C=C/c1ccco1)Nc1cccc(-c2nc3ccccc3[nH]2)c1	28.8%
CCc1nnc(NC(=O)Cc2cccs2)s1	-5.86%
O=C(NCCSCc1ccccc1)c1ccc(Cl)c(S(=O)(=O)N2CCOCC2)c1	5.02%
CCN(CC(=O)NCCc1ccccc1)S(=O)(=O)c1ccc(C)cc1	48%
COc1ccc(C2NC(=S)NC3=C2CCc2ccccc23)cc1OC (stereo unspecified)	57.7% (active)
Cc1ccc(-n2c(SCC(=O)NCc3ccc4c(c3)OCO4)nnc2-c2cccnc2)c(C)c1	7.56%
O=C(CSc1nnc(-c2cccs2)n1Cc1ccccc1)N1CCc2ccccc2C1	83.6% (active)
CCOc1cc(NC(=S)NCCCN(C)C)c(OCC)cc1NC(=O)C1CC1	-0.62%
O=C(OCc1ccc([N+](=O)[O-])cc1)c1ccccn1	-0.28%
CCOC(=O)Cc1csc(NC(=O)Nc2ccccc2)n1	0.22%

SMILES	inhibition
CCN(C(=O)CN1CCN(Cc2ccccc2)CC1)c1c(N)n(Cc2ccccc2)c(=O)[nH]c1=O	-0.59%
CCCCN(CC)CCCNC(=O)CS(=O)(=O)Cc1nc(-c2cccc(OC)c2)oc1C	72.4% (active)
Cc1ccccc1OCc1nnc(SCC(=O)N2c3ccccc3Sc3ccc(Cl)cc32)o1	11.3%
Cc1cc(C)cc(NC(=S)NCCc2c[nH]c3ccccc23)c1	10.6%
COCCNc1cc(NCCOC)c([N+](=O)[O-])cc1[N+](=O)[O-]	32.9%
COc1ccccc1CCNC(=O)CSc1nnc2ccc(-c3cccnc3)nn12	1.51%
CC(C(=O)O)n1cnc2sc3c(c2c1=O)CCCC3 (stereo unspecified)	-4.65%
NNC(=O)c1cnn(-c2ccccc2)c1C(F)(F)F	-1.35%
COc1cc(C2C(C(=O)Nc3ccccc3OC)=C(C)Nc3ncnn32)ccc1O (stereo unspecified)	-3.99%
O=C(NC1CCN(Cc2ccccc2)CC1)c1c(F)cccc1F	21.7%
CS(=O)(=O)N(CC(=O)N1CCN(Cc2ccc3c(c2)OCO3)CC1)c1ccc2c(c1)OCO2	-5.11%
Cc1cccc(C)c1NC(=O)C1CCCN1C(=O)OC(C)(C)C (stereo unspecified)	-5.04%
CCn1c(=N)c(C(=O)NCCCOC)cc2c(=O)n3cccc(C)c3nc21	28.4%
CCOC(=O)C1=C(C)N=c2s/c(=C\C(=O)OC)c(=O)n2C1c1ccc(OC)cc1 (stereo unspecified)	18.8%
OCCN(Cc1ccccc1)Cc1ccc(Cl)cc1	78.8% (active)
COC(=O)c1cc(NC(=O)c2cccnc2)ccc1N1CCOCC1	-4.83%
Cn1nnnc1-c1cc(Cl)cc(Cl)c1	5.35%
COc1ccc(NS(=O)(=O)c2ccc(NC(C)=O)cc2)cc1OC	-3.17%
O=C(NC(Cc1c[nH]c2ccccc12)C(=O)O)/C(=C/c1ccco1)NC(=O)c1ccccc1 (stereo unspecified)	3.28%
CCc1cc2c(=O)c(-c3nc4ccccc4n3C)c(CCCC(=O)O)oc2cc1OC(=O)C(C)(C)C	-1.6%
CCN(CC(=O)NCCc1ccccc1)S(=O)(=O)c1ccccc1	5.3%
O=C(/C=C/c1ccc(Cl)cc1Cl)NCc1ccco1	-1.38%
